These results are taken from PubChem BioAssay (NCI).

Assay [1] in a line: NCI Yeast Anticancer Drug Screen. Data for the rad50 strain (AID 155).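 Further: 0% = growth of vehicle-only cultures of the same strain.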 The note with it: S. cerevisiae rad50 strain growth inhibition; at 50.0 µM; active compounds read high. In outline:
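Readout: growth inhibition relative to vehicle-treated cultures. Compound exposure was carried out in a genetically defined yeast strain deficient in DNA damage repair.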

The nature of assay [2]: NCI Yeast Anticancer Drug Screen. Data for the mec2-1 strain (AID 157). The note with it: S. cerevisiae mec2-1 strain, at 50.0 µM, active compounds read high. In outline:
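Compounds were applied to mec2-1 yeast cells. Their growth was then compared with that of vehicle-treated cultures to give growth inhibition.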

Assay [3] can be described thus: NCI Yeast Anticancer Drug Screen. Data for the sgs1 mgt1 strain (AID 161).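 Further: 0% = growth of cultures given vehicle only.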 Conditions: S. cerevisiae sgs1 mgt1 strain, at 50.0 µM, active compounds read high. In a few lines: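 Growth of a repair-deficient yeast mutant was monitored after compound treatment and expressed as inhibition relative to vehicle-treated cultures.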
Assay [4] is described as follows: NCI Yeast Anticancer Drug Screen. Data for the cln2 rad14 strain (AID 165).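 Further: 0% = growth equal to vehicle treated cultures.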 The note with it: S. cerevisiae cln2 rad14 strain, at 50.0 µM, active compounds read high. In outline: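 Strain: cln2 rad14 yeast, altered in cell cycle control and DNA damage repair. Read-out: growth inhibition vs vehicle.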
Assay [5] is described as follows: NCI Yeast Anticancer Drug Screen. Data for the bub3 strain (AID 167). Conditions: S. cerevisiae bub3 mutant strain, at 50.0 µM, active compounds read high. In a few lines: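 Readout: yeast growth inhibition, expressed relative to vehicle-only wells. The test organism is a mutant strain from a panel with lesions in DNA repair or checkpoint genes.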
Assay [6] can be described thus: NCI Yeast Anticancer Drug Screen. Data for the mlh1 rad18 strain (AID 175). The note with it: S. cerevisiae mlh1 rad18 strain growth inhibition; at 50.0 µM; active compounds read high. In a few lines: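 A repair-deficient yeast strain is exposed to test compound, and growth is scored relative to vehicle-treated controls.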

Each structure is given as a SMILES string. About 79,000 compounds went through this panel and 15% of them were active in at least one assay; those are over-represented in the sample as a whole. Unmarked numbers belong to inactive results. Activity calls are given as the source filed them. No stated cut-off is given here; in the data, active means growth inhibition above about 70%; inactive means the rest.

For the compound `CC(=O)OCC1C(=O)OCC1C(=O)N1Cc2cc3ccccc3nc2C1` (stereo not given), the growth inhibition in assay [1] was -10.6%; in assay [2] it was -1.55%; in assay [3] it was 13.7%; in assay [4], -18.9%; in assay [5] it was 31.2%; in assay [6] it was -9.85%.
For `O/N=C1\CCc2nonc2\C1=N/Nc1ccccc1`, the growth inhibition in assay [1] was -2.05%; in assay [2] it was 2.8%; in assay [3], -2.35%; in assay [4] it was 1.45%; in assay [5] it was 7%; in assay [6], -1.9%.
Consider `CCC(=O)c1ccccc1C#N`, for which the growth inhibition in assay [1] is 8.5%; in assay [2], -3.25%; in assay [3], 1.6%; in assay [4] it was -4.3%; in assay [5], 0.1%; in assay [6], -1.45%.
As to `CCCc1cc(C)cc(N=Cc2ccccc2)c1O`, the growth inhibition in assay [1] is 96.6% (active); in assay [2] it was 97.6% (active); in assay [3], 93.8% (active); in assay [4] it was 97.8% (active); in assay [5], 97% (active); in assay [6], 97.2% (active).
As for `Cc1c(-c2ccccc2)cc(O)c2nc3ccccc3n12`, the growth inhibition in assay [1] is -31.2%; in assay [2], 6.45%; in assay [3], -16.6%; in assay [4], 2.45%; in assay [5] it was 11.9%; in assay [6], -36.9%.
In the case of `CN1C(=O)C2CSCN2C1=S` (stereo not given), the growth inhibition in assay [1] is -38%; in assay [2], -7.7%; in assay [3] it was -5.4%; in assay [4] it was -12.3%; in assay [5], -13.6%; in assay [6] it was 5.1%.
For the compound `C[N+](C)(C)CCOc1cccc(Br)c1`, the growth inhibition in assay [1] is 9.8%; in assay [2], 14.5%; in assay [3] it was 21.6%; in assay [4] it was 29.8%; in assay [5], 11.7%; in assay [6], 23.9%.
As for `c1ccc(-c2nnc(-c3ccccn3)c3c2C[C@@H]2C[C@@H]4Cc5c(-c6ccccn6)nnc(-c6ccccn6)c5[C@@H]4[C@H]32)nc1`, the growth inhibition is -4.95% in assay [1]; 0.1% in assay [2]; -16.4% in assay [3]; 9.25% in assay [4]; 10.3% in assay [5]; -17.4% in assay [6].
`COc1ccccc1-n1nnc2c(N)nc(N)nc21`: the growth inhibition is 7.05% in assay [1]; -12.2% in assay [2]; -13.2% in assay [3]; 4.05% in assay [4]; -22.1% in assay [5]; -9.25% in assay [6].
Regarding `CC(=O)CCCC(CC(C)O)[Si](C)(C)C` (stereo not given), the growth inhibition in assay [1] is -43.6%; in assay [2], -19.4%; in assay [3] it was -1.05%; in assay [4], -14.2%; in assay [5], -8.45%; in assay [6], -23.6%.
As for `CC(=O)[CH-]C(=O)c1ccccc1.CC(=O)[CH-]C(=O)c1ccccc1.CC[C@H](/C=C/C(C)[C@H]1CCC2[C@@H]3CC=C4C[C@@H]([O-])CC[C@]4(C)C3CC[C@@]21C)C(C)C.CC[O-].[Ti+4]` (stereo not given in full), the growth inhibition is 8% in assay [1]; -4.6% in assay [2]; -2.45% in assay [3]; -2.3% in assay [4]; 5.3% in assay [5]; -12.2% in assay [6].
Regarding `c1ccc(C2=Nc3ccccc3-c3ccccc3N2)cc1`, the growth inhibition was -2.95% in assay [1]; -1.35% in assay [2]; -6.05% in assay [3]; -28.4% in assay [4]; -4.75% in assay [5]; -8.05% in assay [6].
With `Fc1ccc(C2(c3ccc(F)cc3)CCCO2)cc1`, the growth inhibition was 4.4% in assay [1]; -22.4% in assay [2]; -6.15% in assay [3]; 25.7% in assay [4]; -4.1% in assay [5]; 6.2% in assay [6].
As for `O=C1c2ccccc2-c2ccc(N3C(=O)C=CC3=O)cc21`, the growth inhibition was 98.6% (active) in assay [1]; 98.6% (active) in assay [2]; 98.8% (active) in assay [3]; 56.2% in assay [4]; 92.4% (active) in assay [5]; 92.2% (active) in assay [6].
With `CCCC(C)c1ccc(OCc2ccc(C)cc2)cc1` (stereo not given), the growth inhibition in assay [1] was 1.6%; in assay [2], -4.25%; in assay [3] it was -18.1%; in assay [4], 13.8%; in assay [5] it was -1.05%; in assay [6], -4.9%.
On to `O=C1NC(=O)c2c1c1cnn(-c3ccccc3)c1n1cccc21`, for which the growth inhibition in assay [1] was 15.1%; in assay [2], 4.35%; in assay [3] it was 25.2%; in assay [4], -67%; in assay [5] it was 1.2%; in assay [6], 17.7%.
In the case of `COc1ccc(C(NC(N)=O)c2cc3c(cc2OC(C)=O)OCO3)c(OC)c1` (stereo not given), the growth inhibition in assay [1] is 10.8%; in assay [2], 4.65%; in assay [3], -2.45%; in assay [4], 22.4%; in assay [5] it was -3.25%; in assay [6], 16.3%.
Take `Cc1ccc(S(=O)(=O)CCC(=O)c2ccc([N+](=O)[O-])cc2)cc1`: the growth inhibition in assay [1] was 9.35%; in assay [2], 20.1%; in assay [3], 14.8%; in assay [4], 6.65%; in assay [5] it was 3.05%; in assay [6], 16.9%.
For `O=C(O)/C(Cc1ccnc2ccccc12)=N\O`, the growth inhibition in assay [1] was -1.35%; in assay [2], 2.7%; in assay [3], -15.4%; in assay [4], -0.05%; in assay [5] it was -22.7%; in assay [6] it was 0.4%.
Regarding `C/C(=N/NC(=S)N1CCCCC1)c1ccccc1O`, the growth inhibition in assay [1] was -17.4%; in assay [2], -41.7%; in assay [3], 1.55%; in assay [4] it was 4.4%; in assay [5], -10.6%; in assay [6], -5.75%.
